From PubChem BioAssay (NCI)
Values joined by “and” are separate entries in the source; they are usually repeats but may differ in a detail not shown here. Equal entries are not always repeated. About 83,000 compounds went through this panel and 20% of them were active in at least one assay; those are over-represented in the sample as a whole.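 Cells were grown in 96-well plates and exposed to the test compound at a single concentration for 48 hours; results are reported as percent growth, with values below 10 considered active.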 Active and inactive are the calls of the source.

The molecules below were run on SNB-75 CNS (assay: NCI-60 one-dose screen, 48 h (100 = growth as untreated, 0 = no growth, -100 = all killed)). Settings: 1 µM.
Protocol: Growth inhibition of the SNB-75 human tumor cell line is measured as a screen for anti-cancer activity. Cells are grown in 96 well plates and exposed to the test compound for 48 hours. Compounds are tested at a single concentration, which is 10^-5 M for most compounds. The reported endpoint is percent growth (GI% or GIPRCNT), where numbers from 0 - 100% represent growth inhibition, and numbers from -100% - 0 represent cell death. For example, a value of 40 represents 60% growth inhibition. A value of 0 means no net growth occurred over the course of the experiment. A value of -40 indicates 40% of cells at the beginning of the experiment died by the end of the experiment. A value of -100 means all cells are dead at the end of the experiment.
NCI-60 Human Tumor Cell Lines Screen was performed using the standard one-dose NCI protocol, which is described in more detail at https://dtp.cancer.gov/discovery_development/nci-60/default.htm.
Compounds with GIPRCNT values below 10 were considered active. Activity score was based on GIPRCNT using the following formula: […]
Score is 0 for GIPRCNT values of 100 or above, 50 for GIPRCNT values of 0, and 100 for GIPRCNT values of -100.

Q: With `CNC(=O)c1cc(Oc2ccc(CC(=O)Nc3cc(C(C)(C)C)nn3C)cc2)ccn1` as the molecule, how does the growth read?
A: Its growth is 51.3% (inactive).

Same assay, conditions: 10 µM

Q: Which growth does the source give for `CC1(C)OB(c2ccc(Cn3cc(F)c(=O)[nH]c3=O)cc2)OC1(C)C` here?
A: The growth was 103% (inactive).

Q: `O=C(O)c1sccc1O` was tested. Which growth did it give?
A: Its growth is 84.6% (inactive).

Q: For `CNC(=O)c1cc(Oc2ccc(CC(=O)Nc3cc(C(C)(C)C)nn3C)cc2)ccn1`, which growth is on record?
A: The growth was 68% (inactive).

Same assay, conditions: 10 µM unless noted

Q: Which growth does the source give for `O=C(Nc1ccc([N+](=O)[O-])cc1Cl)c1cc(Cl)ccc1O` here?
A: Its growth is -35.7% (active) and -48.7% (active).

Q: How did the growth turn out when `NC(=O)c1ccccc1OCC(O)CO` (stereo not given) was run?
A: The growth was 84.5% (inactive).

Q: `CC(=O)Nc1ccc2cc3ccc(NC(C)=O)cc3nc2c1` was tested. Which growth did it give?
A: The growth was 71.1% (inactive) and 83.1% (inactive).

Q: Which growth does the source give for `CCCCCn1sc(=O)n(Cc2ccc(CNC(=O)C(C)c3ccc(CC(C)C)cc3)cc2)c1=O` (stereo not given) here?
A: The growth was 94.3% (inactive) and -20.9% (active).

Q: How did the growth turn out when `O=C(Cc1cccc2ccccc12)N/N=C/c1ccc2c(c1)CCC2` was run?
A: Its growth is 80.2% (inactive).

Q: How did the growth turn out when `COc1ccc2cc3[n+](cc2c1OC)CCc1cc2c(cc1-3)OCO2` was run?
A: The growth was 85.5% (inactive) and 81% (inactive).

Q: `S=C(S)N1CCCC1` was tested. Which growth did it give?
A: The growth was 113% (inactive) and 89% (inactive).

Q: For `COc1ccc(NC(=S)Nc2ccccn2)cc1`, which growth is on record?
A: The growth was 152% (inactive).

Q: How did the growth turn out when `O=C1C2=C(C(=O)c3ccccc31)C(O)(S(=O)(=O)O)C(O)(S(=O)(=O)O)C1N=CC=CC21` (stereo not given) was run?
A: Its growth is 61.1% (inactive) and 35.1% (inactive).

Q: How did the growth turn out when `C#CCN(C)Cc1ccccc1` was run?
A: Its growth is 106% (inactive) and 115% (inactive).

Q: With `O=C(N/N=C/c1ccc2c(c1)OCO2)c1ccncc1` as the molecule, how does the growth read?
A: The growth was 77.9% (inactive) and 98.4% (inactive).

Q: How did the growth turn out when `OC(CSc1ccccc1)CN1CCN(c2cccc(Cl)c2)CC1` (stereo not given) was run?
A: The growth was 91.7% (inactive) and 102% (inactive).

Q: For `Cc1ncsc1CCO`, which growth is on record?
A: The growth was 111% (inactive) and 91.5% (inactive).

Q: `COc1ccc2c(=O)cc(-c3ccccc3)[nH]c2c1` was tested. Which growth did it give?
A: The growth was 13.8% (inactive) and 9.61% (active).

Q: With `Cc1cc(O)c2c(c1)C(=O)c1cc(O)cc(O)c1C2=O` as the molecule, how does the growth read?
A: Its growth is 88% (inactive) and 86.7% (inactive).

Q: Which growth does the source give for `Clc1ccc(NC(Nc2ccc(Cl)cc2)C(Cl)(Cl)Cl)cc1` here?
A: The growth was 79.2% (inactive) and 105% (inactive).

Q: With `Clc1nc(Oc2ccccc2)nc(-c2cn(-c3ccccc3)c3ccccc23)n1` as the molecule, how does the growth read?
A: The growth was 105% (inactive).

Q: With `CC1(C)[C@@H](OC(=O)CCC(=O)O)CC[C@]2(C)[C@H]3C(=O)C=C4[C@@H]5C[C@@](C)(C(=O)O)CC[C@]5(C)CC[C@@]4(C)[C@]3(C)CC[C@@H]12` as the molecule, how does the growth read?
A: Its growth is -68.7% (active).

Q: `Cc1nnc(NC/C=C/c2ccccc2)s1` was tested. Which growth did it give?
A: Its growth is 86.3% (inactive) and 103% (inactive).

Q: For `O=C1c2ccccc2C(=O)N1/N=C/c1ccc2c(c1)OCO2`, which growth is on record?
A: Its growth is 104% (inactive).

Q: Which growth does the source give for `N#C/C(=C/c1c(O)ccc2ccccc12)C(N)=O` here?
A: Its growth is 87.4% (inactive).

Q: For `O=C(O)CCCCc1ccc([N+](=O)[O-])cc1`, which growth is on record?
A: Its growth is 98.7% (inactive) and 89.7% (inactive).

Q: For `O=C1OC(Oc2ccc(Br)cc2)(c2ccccc2)c2ccccc21` (stereo not given), which growth is on record?
A: Its growth is 61.2% (inactive) and 77.1% (inactive).

Q: With `CCCCCCCCCCCCCCCc1cc(O)ccc1N` as the molecule, how does the growth read?
A: The growth was 63.5% (inactive) and 30.1% (inactive).

Q: For `Cc1ccc(S(=O)(=O)Nc2ccc3cc([N+](=O)[O-])ccc3c2[N+](=O)[O-])cc1`, which growth is on record?
A: Its growth is 80% (inactive) and 106% (inactive).

Q: `Nc1nc(SC/C=C/CCl)c2[nH]cnc2n1` was tested. Which growth did it give?
A: The growth was 108% (inactive) and 101% (inactive).

Q: How did the growth turn out when `NC(=S)N/N=C(\c1ccc(Br)cc1)C1CC1` was run?
A: Its growth is 87.1% (inactive) and 76.7% (inactive).

Q: With `Cc1ccc(S(=O)(=O)Nc2nc3ccccc3nc2Nc2ccc3nsnc3c2)cc1` as the molecule, how does the growth read?
A: The growth was 63.3% (inactive) and 65.9% (inactive).

Q: For `O=C(N/N=C/c1cccc2ccccc12)C1CC1`, which growth is on record?
A: Its growth is 90.9% (inactive) and 85% (inactive).

Q: `c1ccc2c(CC3=NCCN3)cccc2c1` was tested. Which growth did it give?
A: Its growth is 92.9% (inactive) and 105% (inactive).

Q: For `Clc1ccc(SSc2ccc(Cl)cc2)cc1`, which growth is on record?
A: Its growth is 74.4% (inactive) and 67% (inactive).

Q: Which growth does the source give for `Cn1c(=O)n(-c2ccc(C(C)(C)C#N)cc2)c2c3cc(-c4cnc5ccccc5c4)ccc3ncc21` here?
A: Its growth is -30.1% (active) and -24.4% (active).

Q: How did the growth turn out when `O=C1c2c(O)cc(O)cc2OC(c2ccc(O)c(O)c2)C1O` (stereo not given) was run?
A: The growth was 96.1% (inactive).

Same assay, conditions: 30 µM

Q: How did the growth turn out when `CNC(=O)c1cc(Oc2ccc(CC(=O)Nc3cc(C(C)(C)C)nn3C)cc2)ccn1` was run?
A: Its growth is 77.9% (inactive).

Same assay, conditions: 50 µM

Q: For `CC1(C)OB(c2ccc(Cn3cc(F)c(=O)[nH]c3=O)cc2)OC1(C)C`, which growth is on record?
A: Its growth is 38.3% (inactive).

Same assay, conditions: 100 µM

Q: For `O=C(O)c1sccc1O`, which growth is on record?
A: The growth was 28.5% (inactive).
